Measured values from publication PMC5540273 (PLoS ONE, 2017).

How the values were obtained:
Conditions in all cases: concentration: 1 μM, replicates: in singlicate; n = 1
CAMK2D = system: CAMK2D
CAMK2G = system: CAMK2G
CAMK4 = system: CAMK4
CAMKK1 = system: CAMKK1
CAMKK2 = system: CAMKK2
CASK = system: CASK
CDC2L1 = system: T1, CDC2L1
T1 construct: gene CDK11B

CDC2L2 = system: CDC2L2
CDC2L5 = system: T2, CDC2L5
T2 construct: gene CDK13

CDK11 = system: T3, CDK11
T3 construct: gene CDK19

CDK2 = system: CDK2
CDK3 = system: CDK3
CDK4-cyclinD1 = system: CDK4-cyclinD1
CDK4-cyclinD3 = system: CDK4-cyclinD3
CDK4 = system: CDK4
CDK5 = system: CDK5
CDK7 = system: CDK7
CDK8 = system: CDK8
CDK9 = system: CDK9
CDKL1 = system: CDKL1
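Further: KINOMEscan kinase panel screen.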

| SMILES | %Inh (CAMK2D) [%] | %Inh (CAMK2G) [%] | %Inh (CAMK4) [%] | %Inh (CAMKK1) [%] | %Inh (CAMKK2) [%] | %Inh (CASK) [%] | %Inh (CDC2L1) [%] | %Inh (CDC2L2) [%] | %Inh (CDC2L5) [%] | %Inh (CDK11) [%] | %Inh (CDK2) [%] | %Inh (CDK3) [%] | %Inh (CDK4-cyclinD1) [%] | %Inh (CDK4-cyclinD3) [%] | %Inh (CDK4) [%] | %Inh (CDK5) [%] | %Inh (CDK7) [%] | %Inh (CDK8) [%] | %Inh (CDK9) [%] | %Inh (CDKL1) [%] |
| --- | --- | --- | --- | --- | --- | --- | --- | --- | --- | --- | --- | --- | --- | --- | --- | --- | --- | --- | --- | --- |
| COC(=O)c1c(-c2ccccc2)c2cc(Cl)ccc2c(=O)n1Cc1ccc(S(C)(=O)=O)cc1 | 5 | 9 | 0 | 0 | 14 | 0 | 10 | 10 | 29 | 0 | 0 | 0 | 0 | 4 | 0 | 7 | 10 | 0 | 7 | 9 |
| Nc1nc(-c2ccc3c(N)n[nH]c3c2)cc(N2CCCCC2)n1 [GSK2228768] | 0 | 25 | 0 | 0 | 6 | 15 | 0 | 0 | 0 | 0 | 6 | 17 | 0 | 0 | 0 | 0 | 0 | 0 | 0 | 20 |
| Cn1ccc2ncnc(Oc3ccc(NC(=O)Nc4cccnc4)c(Cl)c3)c21 | 19 | 19 | 0 | 20 | 11 | 0 | 9 | 0 | 10 | 0 | 0 | 0 | 0 | 0 | 0 | 4 | 7 | 0 | 2 | 8 |
| COc1ccc(Nc2nccc(N3CCC(NC(=O)Nc4ccc5c(c4)OCO5)C3)n2)cc1 (stereo not drawn) [GSK1379745] | 7 | 20 | 0 | 29 | 9 | 5 | 0 | 0 | 0 | 46 | 73 | 2 | 42 | 0 | 32 | 2 | 0 | 46 | 0 | 1 |
| FC(F)(F)c1ccc(-c2cc(-c3c[nH]nc3-c3ccccn3)ccn2)cc1 [GW599550] | 12 | 27 | 0 | 11 | 23 | 0 | 0 | 26 | 0 | 17 | 2 | 20 | 11 | 0 | 35 | 0 | 0 | 32 | 0 | 2 |
| O=C(Nc1ccccc1F)NC1CCN(c2ccnc(Nc3ccc(F)cc3)n2)C1 (stereo not drawn) [GSK1379722] | 0 | 12 | 0 | 0 | 3 | 17 | 0 | 0 | 0 | 19 | 0 | 16 | 0 | 2 | 31 | 0 | 0 | 22 | 0 | 18 |
| C[C@H]1CC[C@@H](C(=O)Nc2ccccc2)CN1c1cc(-c2ccc3c(N)n[nH]c3c2)nc(N)n1 [GSK2283293] | 3 | 16 | 0 | 7 | 15 | 4 | 0 | 13 | 0 | 0 | 0 | 0 | 0 | 0 | 0 | 0 | 0 | 14 | 0 | 22 |
| CNc1nccc(-c2c(-c3ccc(F)cc3)ncn2C2CCN(C)CC2)n1 [SB-222903] | 0 | 0 | 7 | 0 | 0 | 11 | 4 | 13 | 0 | 0 | 0 | 0 | 0 | 0 | 0 | 0 | 0 | 46 | 1 | 13 |
| NC(=O)c1sc(-n2cnc3ccccc32)cc1OCc1ccccc1F [GSK1024306] | 0 | 14 | 0 | 0 | 10 | 49 | 0 | 0 | 0 | 8 | 0 | 0 | 0 | 0 | 33 | 0 | 0 | 37 | 0 | 10 |
| CCCc1ccc(S(=O)(=O)NC2CCN(c3ccnc(Nc4ccc(OC)cc4)n3)C2)cc1 (stereo not drawn) [GSK1379737] | 4 | 4 | 0 | 0 | 0 | 22 | 0 | 0 | 0 | 17 | 0 | 16 | 25 | 0 | 37 | 0 | 0 | 50 | 0 | 6 |
| CC(C)(C)c1ccc(-n2cnc3c(N)ncnc32)cc1 [SKF-97263] | 2 | 0 | 0 | 0 | 0 | 12 | 0 | 0 | 0 | 10 | 0 | 3 | 0 | 0 | 0 | 0 | 0 | 0 | 0 | 0 |
| CCn1c(-c2ccncc2)nc2cnccc21 [SB-735216] | 0 | 0 | 0 | 0 | 4 | 5 | 9 | 0 | 28 | 18 | 5 | 1 | 0 | 0 | 45 | 0 | 6 | 0 | 0 | 12 |
| Clc1cc(Nc2ncnc3cc[nH]c23)ccc1OCc1ccccn1 | 19 | 0 | 0 | 0 | 0 | 0 | 12 | 15 | 0 | 29 | 8 | 1 | 10 | 0 | 10 | 22 | 29 | 0 | 30 | 16 |
| Nc1nc(-c2ccccn2)c(-c2ccnc3ccccc23)s1 [GW548057] | 6 | 20 | 0 | 13 | 21 | 26 | 0 | 11 | 0 | 10 | 0 | 5 | 49 | 0 | 0 | 0 | 2 | 56 | 0 | 12 |
| Fc1ccc(-c2ncn(CCCNCc3ccccc3)c2-c2ccncc2)cc1 | 0 | 0 | 4 | 0 | 0 | 27 | 0 | 0 | 18 | 0 | 0 | 7 | 0 | 13 | 0 | 4 | 27 | 0 | 0 | 0 |
